Measured values: PubChem BioAssay
Activity calls are given as the source filed them.

Experiments:
[1] = E. coli DRC41 culture turbidity changes, primary screen, E. coli filamentation inducer project, strain DRC41, OD650, 48 h (AID 1152);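 also: E. coli MC1000 strain DRC41 lacking acrAB efflux pump and sulA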; settings: E. coli DRC41 (acrAB sulA), higher = more signal, called active from +8 up or from −8 down
[2] = small-molecule binders of probe aLefty1, primary screen, biochemical, small-molecule microarray, 635/667 nm fluorescence (AID 1153); settings: higher = more signal;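 also: score merges spot fluorescence with signal-to-noise ratio from the scanned slide images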
[3] = PSAC antagonists in infected red cells, primary screen, cell-based, P. falciparum Indochina, OD700, 1 h (AID 1154); settings: P. falciparum Indochina infected RBC osmotic lysis, higher = more signal, called active from +8 up or from −8 down
[4] = PSAC antagonists in infected red cells, primary screen, cell-based, P. falciparum Indochina, OD700, 2 h (AID 1155);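 also: lysis reports solute entry through the parasite surface anion channel PSAC; channel blockers reduce lysis of infected cells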; settings: P. falciparum Indochina infected erythrocytes, osmotic lysis OD700; higher = more signal, called active from +8 up or from −8 down
[5] = osmotic lysis modulators in infected erythrocytes, primary screen, PSAC antagonist project, cell-based, P. falciparum Indochina, OD700, 3 h (AID 1156); settings: higher = more signal, called active from +8 up or from −8 down
[6] = PSAC antagonists in infected red cells, primary screen, cell-based, P. falciparum Indochina, OD700, 18 h (AID 1157); settings: P. falciparum Indochina infected erythrocytes, osmotic lysis OD700, 18 h; higher = more signal, called active from +8 up or from −8 down
[7] = modulators of S6 phosphorylation in cells, primary screen, cell-based, A549, cytoblot, luminescence, serum-stimulated (AID 1158); settings: A549 phospho-S6 cytoblot, 5 h, higher = more signal;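 also: serum-stimulated A549 lung adenocarcinoma cells; signal is phosphorylated S6 detected by cytoblot immunostaining with HRP secondary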
[8] = biological target: NADPH oxidase 2 (Homo sapiens) (UniProt P04839); test: NOX2-dependent H2O2 signal modulators, primary screen, NOX inhibitor project, cell-based, HEK293-NOX2, PMA-stimulated, Amplex Red fluorescence (AID 1159); settings: 45 min, higher = more signal, called active from +8 up or from −8 down; also: test concentration not given here
[9] = biological target: NADPH oxidase 4 (Homo sapiens) (UniProt Q9NPH5); test: NOX4-dependent H2O2 signal modulators, primary screen, NOX inhibitor project, cell-based, HEK293-NOX4, tetracycline-induced, Amplex Red fluorescence (AID 1160); settings: 45 min, higher = more signal, called active from +8 up or from −8 down
[10] = biological target: NADPH oxidase 5 (Homo sapiens) (UniProt Q96PH1); test: NOX5-dependent H2O2 signal modulators, primary screen, NOX inhibitor project, cell-based, HEK293-NOX5, Amplex Red fluorescence (AID 1161); settings: HEK293-NOX5, ionomycin, 45 min, higher = more signal
[11] = A549 cell viability effects, profiling panel, calcein-AM fluorescence, 48 h, basal (AID 1162); settings: higher = more signal; also: test concentration not given here
[12] = adipocyte viability effects, profiling panel, cell-based, 3T3-L1 adipocytes, calcein-AM fluorescence, 48 h, basal (AID 1163); settings: 3T3-L1 adipocytes viability, higher = more signal; also: test concentration not given here
[13] = HepG2 cell viability effects, profiling panel, calcein-AM fluorescence, 48 h, basal (AID 1164); settings: higher = more signal; also: test concentration not given here
[14] = MM1S cell viability effects, profiling panel, calcein-AM fluorescence, 48 h, basal (AID 1165); settings: higher = more signal;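 also: viability of MM1S multiple myeloma cells under basal unstimulated conditions; test concentration not given here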
[15] = basal RPMI8226 viability, no added stimulus, profiling panel, cell-based, calcein-AM fluorescence, 48 h, PK04 Diversity Set (AID 1166); settings: RPMI8226 myeloma viability, higher = more signal;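 also: cells grown under basal conditions without added stimulus; test concentration not given here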
[16] = basal HepG2 mitochondrial membrane potential changes, profiling panel, cell-based, JC-1 fluorescence, 24 h, 100 nL compound (AID 1167); settings: higher = more signal; also: test concentration not given here
[17] = basal 3T3-L1 adipocyte mitochondrial potential changes, profiling panel, cell-based, JC-1 fluorescence, 3T3-L1 adipocytes, 24 h, 100 nL compound (AID 1168); settings: JC-1 mitochondrial fluorescence, higher = more signal, called active from +8 up or from −8 down; also: test concentration not given here
[18] = basal RPMI8226 mitochondrial membrane potential changes, profiling panel, cell-based, JC-1 fluorescence, 24 h, 100 nL compound (AID 1169); settings: RPMI8226 myeloma, JC-1 mitochondrial potential fluorescence, higher = more signal; also: test concentration not given here
[19] = basal MM1S mitochondrial membrane potential changes, profiling panel, cell-based, JC-1 fluorescence, 24 h, 100 nL compound (AID 1170); settings: higher = more signal; also: test concentration not given here
[20] = A549 lung cancer cell viability effects, profiling panel, resazurin fluorescence, 24 h, PK04 Diversity Set (AID 1171); settings: higher = more signal, called active from +8 up or from −8 down; also: test concentration not given here

Sequence of NADPH oxidase 5 (Homo sapiens) (Q96PH1 whole entry, looked up): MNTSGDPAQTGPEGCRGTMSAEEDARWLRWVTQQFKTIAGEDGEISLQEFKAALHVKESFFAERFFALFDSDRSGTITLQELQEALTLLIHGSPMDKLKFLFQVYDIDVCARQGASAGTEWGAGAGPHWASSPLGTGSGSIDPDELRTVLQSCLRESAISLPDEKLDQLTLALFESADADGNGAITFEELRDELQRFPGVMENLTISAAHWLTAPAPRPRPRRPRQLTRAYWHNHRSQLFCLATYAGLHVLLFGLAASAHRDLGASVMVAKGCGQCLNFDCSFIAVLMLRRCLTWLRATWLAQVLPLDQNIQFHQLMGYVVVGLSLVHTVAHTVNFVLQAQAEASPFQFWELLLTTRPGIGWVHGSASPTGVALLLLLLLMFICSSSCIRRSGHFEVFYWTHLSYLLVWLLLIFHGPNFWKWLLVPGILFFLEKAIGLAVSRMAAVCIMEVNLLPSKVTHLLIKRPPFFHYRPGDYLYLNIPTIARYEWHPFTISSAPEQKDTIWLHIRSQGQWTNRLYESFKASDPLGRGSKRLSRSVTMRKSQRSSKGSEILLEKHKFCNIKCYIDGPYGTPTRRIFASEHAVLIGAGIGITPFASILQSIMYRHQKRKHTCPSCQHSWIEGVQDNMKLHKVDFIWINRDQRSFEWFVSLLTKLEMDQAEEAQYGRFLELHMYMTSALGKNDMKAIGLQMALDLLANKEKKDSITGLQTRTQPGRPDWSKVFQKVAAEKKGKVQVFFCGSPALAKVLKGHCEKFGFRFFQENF
Sequence of NADPH oxidase 4 (Homo sapiens) (Q9NPH5 whole entry, looked up): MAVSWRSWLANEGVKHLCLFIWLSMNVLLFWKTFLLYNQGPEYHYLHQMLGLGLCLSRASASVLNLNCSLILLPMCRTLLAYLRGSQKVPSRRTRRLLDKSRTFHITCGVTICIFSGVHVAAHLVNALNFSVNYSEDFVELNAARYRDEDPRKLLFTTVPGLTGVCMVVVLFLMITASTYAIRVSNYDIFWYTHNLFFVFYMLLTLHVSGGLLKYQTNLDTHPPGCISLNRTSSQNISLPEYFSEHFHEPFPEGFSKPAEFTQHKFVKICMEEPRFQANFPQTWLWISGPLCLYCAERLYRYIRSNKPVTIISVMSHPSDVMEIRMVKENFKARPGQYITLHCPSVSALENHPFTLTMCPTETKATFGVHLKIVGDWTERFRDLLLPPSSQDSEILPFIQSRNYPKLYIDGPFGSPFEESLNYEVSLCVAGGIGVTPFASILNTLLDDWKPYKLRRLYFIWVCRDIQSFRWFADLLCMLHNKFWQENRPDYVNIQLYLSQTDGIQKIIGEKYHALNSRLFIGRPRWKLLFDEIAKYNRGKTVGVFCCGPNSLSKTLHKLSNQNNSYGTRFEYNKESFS
Sequence of NADPH oxidase 2 (Homo sapiens) (P04839 whole entry, looked up): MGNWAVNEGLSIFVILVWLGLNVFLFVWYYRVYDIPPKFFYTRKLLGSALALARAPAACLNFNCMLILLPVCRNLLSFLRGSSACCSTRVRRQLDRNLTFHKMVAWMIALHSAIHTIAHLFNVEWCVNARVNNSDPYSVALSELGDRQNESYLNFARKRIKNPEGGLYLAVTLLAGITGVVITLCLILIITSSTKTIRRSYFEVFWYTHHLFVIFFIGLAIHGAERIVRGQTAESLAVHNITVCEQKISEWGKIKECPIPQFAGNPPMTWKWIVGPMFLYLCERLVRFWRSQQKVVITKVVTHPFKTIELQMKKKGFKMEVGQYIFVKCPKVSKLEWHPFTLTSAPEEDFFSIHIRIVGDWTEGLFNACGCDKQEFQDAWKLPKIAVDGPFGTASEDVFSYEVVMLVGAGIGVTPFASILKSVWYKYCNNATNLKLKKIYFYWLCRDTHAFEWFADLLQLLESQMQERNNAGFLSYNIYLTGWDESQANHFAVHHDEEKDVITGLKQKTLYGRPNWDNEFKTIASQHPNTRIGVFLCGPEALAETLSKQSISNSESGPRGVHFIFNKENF

SMILES	z-score [1]	composite z-score [2]	z-score [3]	z-score [4]	z-score [5]	z-score [6]	z-score [7]	z-score [8]	z-score [9]	z-score [10]	z-score [11]	z-score [12]	z-score [13]	z-score [14]	z-score [15]	z-score [16]	z-score [17]	z-score [18]	z-score [19]	z-score [20]
CN1C(=O)C2C=CC(C(O)c3ccc(I)cc3)N(N(c3ccccc3)c3ccccc3)C2C1=O (stereo not given)	-1.27 (inactive)	0.193	3.99 (inactive)	1.62 (inactive)	0.537 (inactive)	1.54 (inactive)	-1.19	0.461 (inactive)	1.23 (inactive)	-0.585	-0.62	-1.15	-0.0518	-0.0182	-0.726	-0.994	-1.67 (inactive)	-0.251	-0.752	-0.614 (inactive)
C=C(C(=O)CC[C@H](OC(=O)c1ccccc1-c1ccccc1C(=O)O)c1ccc(OCCO)cc1)C(C)C	-0.0716 (inactive)	0.235	11.6 (active)	1.77 (inactive)	2.09 (inactive)	0.92 (inactive)	-0.154	0.357 (inactive)	-0.446 (inactive)	-2.12	-0.535	0.484	-0.659	-1.43	-1.48	0.17	0.447 (inactive)	0.0683	-0.0663	0.393 (inactive)
COc1c(C)cc(-c2cc3c(c(CCc4ccccc4)n2)[Si](C(C)C)(C(C)C)O[C@H]3c2ccccc2)cc1C	-1.05 (inactive)	-0.147	4.98 (inactive)	2.59 (inactive)	0.576 (inactive)	1.09 (inactive)	-0.673	0.283 (inactive)	1.11 (inactive)	0.201	-0.216	-0.945	0.297	-3.19	-3.11	-2.39	-0.729 (inactive)	-1.04	-1.24	0.453 (inactive)
COc1ccc(C#Cc2ccc3c(c2)[C@]2(C(=O)N3)[C@H](c3ccccc3OCCO)N3[C@H](c4ccccc4)[C@H](c4ccccc4)OC(=O)[C@H]3[C@@H]2C(=O)NC[C@H](O)c2ccccc2)cc1	1.21 (inactive)	0.0147	1.71 (inactive)	1.71 (inactive)	0.0857 (inactive)	1.2 (inactive)	0.138	1.78 (inactive)	0.243 (inactive)	1.32	-1.22	0.449	-1.88	-2.85	-4.12	-1.21	3.95 (inactive)	-0.957	-1.66	-1.01 (inactive)
Cc1c(NC(=O)/C(C#N)=C/C=C/c2ccc([N+](=O)[O-])cc2)c(=O)n(-c2ccccc2)n1C	0.0351 (inactive)	0.277	2.74 (inactive)	0.636 (inactive)	0.206 (inactive)	0.598 (inactive)	-0.279	-0.696 (inactive)	0.0994 (inactive)	0.714	0.251	-0.141	-0.182	-1.02	-0.787	-1.19	0.0244 (inactive)	-0.278	0.096	0.0981 (inactive)
CCCCCN1CC=CC23O[C@@H]4/C=C\CCCOC(=O)C4[C@H]2C(=O)N(CCCCCO)[C@@H]3C1=O (stereo not given in full)	1.83 (inactive)	-0.255	0.46 (inactive)	-0.618 (inactive)	-1.29 (inactive)	-1.27 (inactive)	-0.0754	0.834 (inactive)	0.0699 (inactive)	1.41	0.386	1.96	-0.216	0.281	1.13	-0.116	1.24 (inactive)	-0.21	-0.235	0.844 (inactive)
COCCCNC(=O)[C@]1(Cc2ccccc2CN=[N+]=[N-])N=C(c2ccc(OCCCO)cc2)O[C@@H]1c1ccccc1N=[N+]=[N-]	0.913 (inactive)	0.87	33.7 (active)	31.2 (active)	1.91 (inactive)	8.54 (active)	0.0038	-0.713 (inactive)	1.06 (inactive)	1.42	-0.532	-0.541	-0.576	-2.96	-3.93	1.27	1.16 (inactive)	-1.12	-2.77	-2.12 (inactive)
CC(=O)NCCCC[C@@H]1NC(=O)[C@H]2C[C@@H](C(=O)NCCCCCN)[C@@H](c3ccc(O)cc3)N2C1=O	-0.556 (inactive)	0.302	0.537 (inactive)	0.33 (inactive)	0.0814 (inactive)	0.302 (inactive)	-0.413	0.178 (inactive)	-1.24 (inactive)	1.01	-0.754	0.311	-0.926	-0.0917	-0.556	-0.659	-0.34 (inactive)	0.135	0.353	-0.0632 (inactive)
O=C(c1ccccc1)N1Cc2ccccc2C[C@@]2(N=C(c3ccc(OCCCO)cc3)O[C@H]2c2ccccc2)C1=O	-0.702 (inactive)	0.149	6.6 (inactive)	1.66 (inactive)	2.54 (inactive)	0.937 (inactive)	-0.221	1.21 (inactive)	-0.172 (inactive)	-0.693	-1.12	0.862	-1.18	-3.31	-4.05	-1.68	0.471 (inactive)	-1.25	-2.14	-2.63 (inactive)
